# Bioassay records deposited in PubChem by National Center for Advancing Translational Sciences (NCATS).
# Hits are enriched below; roughly 9.4% of the tested compounds scored in any of these assays.
# NPC1 prom act: activates the NPC1 promoter | AID 485313 | actives 2.4% (n = 320,000) | Huh7 NPC1 promoter luciferase reporter, 24 h | Potency, µM (highest dose often 9.22 µM), for the others: at the top dose activation, actives largely listed as activators; note: % of control where 0% means no effect; nearly all actives have a fitted effect of over 60% in size
#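 Huh7 reporter cells (NPC1 promoter driving luciferase) are dosed with compound for 24 h at 37 °C, 5% CO2; luciferase detection reagent is then added and luminescence measured after 10 min at ambient temperature.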
# SMN2 splice up: SMN2 splice variant enhancement; HEK293 SMN2-luciferase splicing reporter, luminescence, 30-36 h; Potency, µM (doses to about 46.1 µM), for the others: top-dose activity change, positive = activation, usual class: activators; actives 2.8% (n = 210,000); AID 1458; note: % of control where 0% means no effect; nearly all actives have a fitted effect of over 55% in size
#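 HEK293 cells carry an SMN2 […]–luciferase reporter in which exon 7 inclusion puts luciferase in frame. Cells were plated 10-12 h before compound addition, then incubated 30-36 h at 37C. ONE-Glo luminescence was read; sodium butyrate at 4.5 mM final served as control.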
# ELG1 genotox: induces genotoxicity in HEK293T cells with luciferase-tagged ELG1. HEK293T ELG1-luciferase reporter, luminescence, 16 h. Potency, µM (highest dose often 46 µM), without a hit: at the top dose activity change, positive = activation, most hits filed as activators. actives 1.3% (n = 330,000); note: % of control where 0% means no effect; nearly all actives have a fitted effect of over 60% in size
#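 DMSO vehicle served as control against compound-treated ELG1-luciferase HEK293T cells; exposure lasted 16 hr at 37 °C and 5% CO2, followed by ONE-Glo luminescence detection after 30 min.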
# FLuc modulator: counter-screen for miR-21 project: firefly luciferase inhibitors or activators | purified FLuc, Km substrates, luminescence inhibition | actives 6.9% (n = 360,000) | Potency, µM (top dose mostly 57.5 µM), inactives show top-dose activity change, negative = inhibition, hits mostly inhibitors;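 note: plate controls were vehicle for no effect and reference inhibitor for full effect; nearly all actives have a fitted effect of over 55% in size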
# Target sequence (P08659 whole entry, looked up): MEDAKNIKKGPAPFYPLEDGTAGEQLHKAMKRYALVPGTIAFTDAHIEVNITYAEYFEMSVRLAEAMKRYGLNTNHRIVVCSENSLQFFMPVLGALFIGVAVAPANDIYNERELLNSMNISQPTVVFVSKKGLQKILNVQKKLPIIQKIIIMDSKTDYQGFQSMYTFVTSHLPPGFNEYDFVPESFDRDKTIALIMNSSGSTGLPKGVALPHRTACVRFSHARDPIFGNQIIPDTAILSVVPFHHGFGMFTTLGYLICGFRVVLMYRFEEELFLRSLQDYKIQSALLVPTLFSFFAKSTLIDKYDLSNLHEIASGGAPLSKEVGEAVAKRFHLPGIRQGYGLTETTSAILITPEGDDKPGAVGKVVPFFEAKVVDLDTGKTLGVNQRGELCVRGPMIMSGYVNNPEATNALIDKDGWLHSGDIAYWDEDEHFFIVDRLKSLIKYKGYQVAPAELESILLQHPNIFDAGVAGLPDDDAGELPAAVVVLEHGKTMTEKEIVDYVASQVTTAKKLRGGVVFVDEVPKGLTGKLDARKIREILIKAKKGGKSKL
#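 Purified P. pyralis luciferase (10nM final) with 10uM D-luciferin and 10uM ATP (Km levels) in 50mM Tris acetate pH 7.5, 10mM Mg acetate, 0.01% Tween-20, 0.05% BSA; qHTS 6-point titration, ~60 µM downward; luminescence read.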
# ELG1 DNA repair: blocks ELG1-dependent DNA repair in HEK293T cells; HEK293T ELG1-luciferase reporter, luminescence, 16 h; DNA damage induced by 5-fluorouridine; Potency, µM (top dose mostly 46.1 µM), without a hit: at the highest dose activity change, negative = inhibition, most hits filed as inhibitors; actives 2.3% (n = 330,000); note: % is set by controls: 0 for no effect and ±100 for the full control effect; nearly all actives have a fitted effect of over 55% in size
#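 Reporter activity after DNA damage by 5-fluorouridine is monitored. Compound-treated cells incubate 16 hr at 37 °C, then ONE-Glo is added for 30 min before luminescence reading.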
# Rab9 promoter act: activators of Rab9 promoter; Huh7 Rab9 promoter-luciferase reporter, luminescence, 24 h; actives 2.8% (n = 320,000); Potency, µM (doses to about 9.22 µM), for inactives: at the top dose activation, negative = inhibition, hits mostly activators; note: % of control where 0% means no effect; nearly all actives have a fitted effect of over 60% in size
#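 Huh7 reporter line, Rab9 promoter upstream of luciferase. Compound exposure 24 h at 37 °C in reduced-serum medium with 10% FBS. Read-out: luminescence.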
# An asterisk follows results filed as active; ? = inconclusive; . = not tested or not shown; [ ] = another dose, or the depositor's remark. Calls come from the whole dose curve; as a rule, active = well fitted curve in the direction sought with a large enough effect; inconclusive = small, poorly fitted or top-dose-only effect, or another doubt; inactive = no such curve, though single readings can be large; an effect the other way counts as inactive or inconclusive. Potency is the fitted concentration of half-maximal effect.
SMILES,NPC1 prom act,SMN2 splice up,ELG1 genotox,FLuc modulator,ELG1 DNA repair,Rab9 promoter act
CC1CCN(C(=O)c2cc3ccccc3c(=O)o2)CC1,14.6%,25.2%,8.6%,?,?,1.1%
CC(=O)Cn1cnc2c(cnn2-c2ccc(C)c(C)c2)c1=O,3.16µM*,.,?,23.9µM*,?,1.58µM*
O=C(COC(=O)c1ccncc1)c1ccc(Br)cc1,-0.8%,.,-1.5%,7.57µM*,-2.2%,-4.4%
O=C(Nc1ccc(OC(F)(F)F)cc1)Nc1cccnc1,?,.,6.3%,7.57µM*,?,?
COC1=C(Nc2ccc(C)cc2)C(=O)c2ccccc2C1=O,?,?,6.1%,16.9µM*,?,?
O=C(Nc1nc(-c2cccs2)c(C(=O)C(F)(F)F)s1)c1ccccc1,-0.2%,-91.8%,-0.8%,16.9µM*,-11.9%,-10.6%
Cn1cc(S(=O)(=O)N2CCOCC2)cc1C(=O)Nc1ccc(Cl)c(C(F)(F)F)c1,.,.,.,4.5%,.,.
Cc1[nH]n(C(N)=S)c(=O)c1N=Nc1cc(C(F)(F)F)ccc1Cl,-0.3%,.,-12.6%,-15.7%,0.2%,-9.5%[1.84 µM]
O=C1/C(=C\c2cccs2)N=C(c2cccs2)N1Nc1ccccc1,-2.6%,-5.6%,-5.2%,21.3µM*,?,-18.3%
COc1cc(/C=C/C(=O)OCC(=O)N2c3ccccc3NC(=O)C2(C)C)cc(OC)c1OC,0.2%,.,-0.1%,-1.9%,10.3µM*,-5.2%
Cc1nc(-c2ccccn2)sc1C(=O)Nc1ccc(F)cc1F,10.2%,7.7%,?,-15.7%,?,3.98µM*
COc1ccccc1NC(=S)N(Cc1ccco1)Cc1cc2cc(C)ccc2[nH]c1=O,-15.2%,-7.8%[1.84 µM],-4.2%,1.1%,16.4µM*,-20.0%
COc1ccccc1/C=C(/C#N)C(=O)O,-2.6%,.,2.8%,-2.8%,11.1%,-2.1%
COc1cc(OC)c(NC(=O)Cn2c(=O)nc(-c3ccccc3)c3ccccc32)cc1Cl,.,3.8%,.,-9.5%,.,.
Cc1cccn2c(=O)c3cc(C#N)c(=O)n(-c4nnc(SCc5ccccc5F)s4)c3nc12,.,-2.6%,.,3.9%,.,.
CN1c2ccsc2C(=O)/C(=C\Nc2cccc(C(F)(F)F)c2)S1(=O)=O,-1.7%,.,-2.9%,?,9.1%,-6.2%
Cc1c(C(=O)Nc2ccc3c(c2)OCCO3)sc2ncnc(N3CCCCC3C)c12 (stereo not given),-2.3%,.,-11.5%,10.7µM*,?,-0.6%
O=C(NCc1ccc(Cl)cc1)c1cc2ccccc2oc1=O,1.1%,.,7.6%,?,?,2.4%
CC(=O)Nc1ccc(NC(=O)COC(=O)c2c3c(nc4ccccc24)CCN(Cc2ccccc2)C3)cc1,6.5%,.,-2.8%,8.49µM*,2.31µM*,6.5%
CCOC(=O)Cc1ccc(NC(=O)N(Cc2ccc(CC)cc2)Cc2cn[nH]c2-c2ccc(OC)cc2)cc1,.,.,.,-11.5%,.,.
O=[N+]([O-])c1cc(/C=N/O)ccc1Oc1ccccc1Cl,8.9%,1.4%,?,19µM*,23.1%,-3.5%[1.84 µM]
Cn1cccc1C(=O)OCc1nc2ccccc2c(=O)[nH]1,.,.,6.4%,.,?,.
CCc1ccc(-n2nc(C)c3c(C(=O)Nc4cc(OC)cc(OC)c4)cc(C)nc32)cc1,.,.,.,2.3%,.,.
O=C(OCC(=O)N1CCCCC1)c1cc2ccccc2cc1O,12.5%,-5.5%,?,23.9µM*,?,12.5%
CCOC(=O)c1cnn(-c2cc(Oc3ccccc3C)ncn2)c1N,1.2%,?,3.8%,?,-6.3%,0.6%
SMILES,NPC1 prom act,SMN2 splice up,ELG1 genotox,FLuc modulator,ELG1 DNA repair,Rab9 promoter act
COc1ccc(N2C(=O)C(Cl)=C(Nc3ccccc3OC)C2=O)cc1,2.1%,-32.7%,0.6%,23.9µM*,1.1%,-7.0%
O=C(NCCCNC(=O)c1ccccn1)c1cccc(F)c1,-7.0%,.,3.5%,3.0%,-0.6%,4.3%
CCCC(=O)NCc1nc2cccnc2n1Cc1ccc(F)cc1,.,.,.,1.8%,.,.
Nc1ncnc2c1C1(CCCCC1)Cc1ccccc1-2,0.3%,-32.6%,-4.6%,1.0%,10.3µM*,-3.0%
C=CCNC(=S)N/N=C/c1cn(C)c2ccccc12,-0.3%,.,-0.9%,-13.9%,?,-1.1%
COc1ccc(C(=O)COC(=O)C(CCCCN2C(=O)C3C4C=CC(C4)C3C2=O)N2C(=O)C3C4C=CC(C4)C3C2=O)cc1 (stereo not given),-6.6%,-54.1%,-4.5%,-1.3%,5.8µM*,-3.0%
CCn1cc(C(=O)N2CCN(c3ccccc3)CC2)c(=O)c2cc(S(=O)(=O)N3CCC(C)CC3)ccc21,.,3.4%,.,-13.2%,.,.
O=C(CSc1nnc(Nc2ccccc2)s1)NC1CC1,0.3%,.,4.6%,?,20.6%,-0.4%
O=C(NC(=S)Nc1ccc2cn[nH]c2c1)c1ccccc1,3.55µM*,17.8µM*,2.9%,19µM*,?,4.47µM*
CN1C(=O)/C(=C\c2cccc(OCc3ccccc3)c2)SC1=S,-2.9%,.,1.1%,-0.5%,9.9%,1.2%
Cc1cccc(-c2nc3cc(NC(=O)Cc4ccc(Cl)cc4)ccc3o2)c1,.,-20.5%,.,1.6%,.,.
O=C(Nc1ccc(F)cc1)N1CCN(c2ccc3nnc(-c4ccc(F)cc4)n3n2)CC1,-3.4%,-2.7%,-7.4%,-9.0%,7.31µM*,-1.2%
COc1ccccc1CN(C)CC(=O)Nc1cccc2ccccc12,1.6%,.,-8.9%,5.2%,-8.3%,0.5%
CCN(CC)S(=O)(=O)c1nnc(NC(=O)c2ccco2)s1,8.4%,.,2.2%,26.9µM*,5.3%,7.8%
Cc1ccccc1-n1nc(CO)c(C(=O)NCCc2ccccc2)n1,.,-10.0%,.,-3.5%,.,.
O=C(O)c1cccc(NC(=S)NCc2ccccc2)c1,16.2%,.,1.8%,15.1µM*,20.8%,?
CN(C)Cc1ccccc1-c1cc(N(C)C)ncn1,.,-0.8%,.,.,.,.
CCc1ccc(NC(=O)c2ccc3c(=O)n4nc(Nc5ccccc5C)sc4nc3c2)cc1,.,.,.,-6.3%,.,.
CC(=O)/C(=C\c1ccccc1F)C(=O)c1ccccc1,.,-8.3%[9.22 µM],.,.,.,.
COc1cccc(NS(=O)(=O)c2cc(-c3cnc(C4CC4)o3)ccc2C)c1,.,.,.,-16.1%,.,.
CCC[n+]1c2ccccc2cc2ccccc21,-29.4%,.,-30.8%,?,23.1µM*,-38.7%
O=C(NCC1COc2ccccc2O1)c1ccccc1 (stereo not given),3.98µM*,12.6µM*,?,12µM*,?,4.47µM*
c1ccc(OCc2cc(-c3ccccc3)no2)cc1,?,?,16.9%,12µM*,?,2.82µM*
